{
  "source": "PubChem BioAssay (Tox21)",
  "note": "“And” between values parts separate entries of the source, which are not always exact repeats. Identical values can stand only once. Results filed as inconclusive are left out. Values without a mark were called inactive. The source made the active and inactive calls. Calls follow the shape of the dose curve; as a rule, active = well fitted cell-killing curve with a large enough effect in the repeat runs; inconclusive = weak or mixed curves, or effect the other way; inactive = flat fitted curve, though single readings scatter. % is scaled to controls: 0 for no effect and ±100 for the full control effect; potency is read from the fitted curve at half-maximal effect.",
  "data": [
    {"test": "Nuclear factor erythroid 2-related factor 2/antioxidant responsive element (Nrf2/ARE) small molecule agonists: qHTS cell viability counter screen in human keratinocytes (AID 1919968); also: nearly all actives have a fitted effect of over 55% in size", "details": "KeratinoSens HaCaT ARE cells viability, CellTiter-Fluor, 24 h; series mostly up to 92.4 µM; activity change, negative = cytotoxicity: at the top concentration", "from_the_text": "U.S. Tox21 Program National Center for Advancing Translational Sciences [NCATS] Division of Preclinical Innovation [DPI] U.S. Environmental Protection Agency [EPA] National Institutes of Environmental Health Sciences [NIEHS] National Toxicology Program [NTP] U.S. Food and Drug Administration [FDA] Tox21 Assay Overview: Oxidative stress has been implicated in the pathogenesis of a variety of diseases ranging from cancer to neurodegeneration. The antioxidant response element (ARE) signaling pathway plays an important role in the amelioration of oxidative stress. The KeratinoSens (Givaudan, Switzerland) is an in vitro test method which quantifies luciferase induction as a measure of activation of Keap1-Nrf2-antioxidationt/electrophile response element (ARE) dependant pathway in HaCaT human keratinocytes stably transfected with a selectable plasmid. The KeratinoSens assay is a cell-based assay with a reporter cell line to detect potential skin sensitizers by their ability to induce the Nrf2/ARE-response. The activation of the report gene under culture conditions can be detected by ONE-Glo Luciferase Assay System (Promega, Madison, WI). This cell line has been used to screen the Tox21 10K compound library to identify agonists that induce oxidative stress. The cytotoxicity of the Tox21 compound library against the KS-ARE cell line was tested in parallel by measuring the cell viability using CellTiter- Fluor assay system (Promega, Madison, WI) in the same wells.\nTox21 Assay Protocol Summary: HaCaT derived cell line KeratinoSens were dispensed at 1,500 cells/5uL/well in 1536-well white wall/solid bottom plates using a Multidrop Combi (ThermoFisher Scientific, Waltham, MA) dispenser. After the assay plates were incubated at 37 C/5% CO2 for 5 h, 23 nL of compounds dissolved in DMSO, positive controls or DMSO only was transferred to the assay plate by a pintool workstation (Kalypsys, San Diego, CA). The plates were incubated at 37 C/5% CO2 for 23 h, followed by addition of 1uL/well of CellTiter-Fluor reagent into the assay plates using a Flying Reagent Dispenser (Aurora Discovery, San Diego, CA) for cell viability readout that measures cytotoxicity. After 1 h incubation at 37 C/5% CO2 the fluorescence intensity was measured using a ViewLux (PerkinElmer, Shelton, CT) plate reader.", "values": [
      {"smiles": "CC(=O)OCC1=C(C(=O)O)N2C(=O)[C@@H](NC(=O)Cc3cccs3)[C@H]2SC1", "activity change, negative = cytotoxicity": "2.63% [at 42.5 µM]"},
      {"smiles": "CC(C)CCOCCC(C)C", "activity change, negative = cytotoxicity": "-3.09%"},
      {"smiles": "CN(C)CCCNCCCN", "activity change, negative = cytotoxicity": "-4.27%"},
      {"smiles": "CCCCC(O)/C=C(C)/C=C/C=C/C(=O)N1CCCC1=O", "note": "(stereo not given)", "activity change, negative = cytotoxicity": "-16.3% [at 42.5 µM]"},
      {"smiles": "CC(C)OC(=O)C(C)(C)Oc1ccc(C(=O)c2ccc(Cl)cc2)cc1", "activity change, negative = cytotoxicity": "27.3% [at 42.5 µM]"},
      {"smiles": "CO[Si](OC)(OC)c1ccccc1", "activity change, negative = cytotoxicity": "8.54%"},
      {"smiles": "CCCCCC/C=C/C(=O)OC", "activity change, negative = cytotoxicity": "-2.54%"},
      {"smiles": "CCCCOCCOCCOCCO", "Potency": "inactive"},
      {"smiles": "ClC/C=C\\CCl", "activity change, negative = cytotoxicity": "-2.95%"},
      {"smiles": "O=C(/N=N/C(=O)OCc1ccccc1)OCc1ccccc1", "activity change, negative = cytotoxicity": "-6.61%"},
      {"smiles": "OC[C@H]1O[C@@H]2O[C@H]3[C@H](O)[C@@H](O)[C@@H](O[C@H]4[C@H](O)[C@@H](O)[C@@H](O[C@H]5[C@H](O)[C@@H](O)[C@@H](O[C@H]6[C@H](O)[C@@H](O)[C@@H](O[C@H]7[C@H](O)[C@@H](O)[C@@H](O[C@H]1[C@H](O)[C@H]2O)O[C@@H]7CO)O[C@@H]6CO)O[C@@H]5CO)O[C@@H]4CO)O[C@@H]3CO", "activity change, negative = cytotoxicity": "7.24%"},
      {"smiles": "CCCCCC=O", "Potency": "inactive"},
      {"smiles": "c1ccc2cnncc2c1", "activity change, negative = cytotoxicity": "0.71%"},
      {"smiles": "O=C1C(O)=C(O)C(=O)C(O)=C1O", "activity change, negative = cytotoxicity": "-1.28% [at 42.5 µM]"},
      {"smiles": "C=C(C)C(=O)OCCOP(=O)(O)O", "activity change, negative = cytotoxicity": "-2.68%"},
      {"smiles": "CCN(CC)CCNC(=O)c1ccc(NC(C)=O)cc1", "activity change, negative = cytotoxicity": "4.59% [at 42.5 µM]"},
      {"smiles": "Cc1ccc(CO)cc1", "activity change, negative = cytotoxicity": "-1.22%"},
      {"smiles": "CCCCCCCCN(C)C", "activity change, negative = cytotoxicity": "3.1%"},
      {"smiles": "CC(C)(C)CC(C)(C)c1ccc(OCCOCC[N+](C)(C)Cc2ccccc2)cc1", "Potency": "24.3 µM (active) and 10.6 µM (active)"},
      {"smiles": "O=CC1CC1", "activity change, negative = cytotoxicity": "0.606%"},
      {"smiles": "CC(C)(C)c1ccc(S)cc1", "activity change, negative = cytotoxicity": "8.47%"},
      {"smiles": "Cc1ccc2oc(=O)ccc2c1", "Potency": "inactive"},
      {"smiles": "CO[C@@H]1[C@@H](O[C@@H]2O[C@H](C)[C@@H](O[C@H]3C[C@@](C)(O)[C@@H](O)[C@H](C)O3)[C@H](N(C)C)[C@H]2O)[C@@H](CC=O)C[C@@H](C)[C@@H](O[C@@H]2CC[C@H](N(C)C)[C@@H](C)O2)/C=C/C=C/C[C@@H](C)OC(=O)C[C@H]1OC(C)=O", "activity change, negative = cytotoxicity": "-16% [at 42.5 µM]"},
      {"smiles": "NC(=O)Nc1ccc(Cl)cc1", "activity change, negative = cytotoxicity": "4.66%"},
      {"smiles": "O=S(O)CO", "activity change, negative = cytotoxicity": "-0.983%"},
      {"smiles": "CC(C)(C)C1CCCCC1O", "note": "(stereo not given)", "activity change, negative = cytotoxicity": "0.0965%"},
      {"smiles": "COC(=O)C1=C(C)NC(C)=C(C(=O)OCCN(C)Cc2ccccc2)C1c1cccc([N+](=O)[O-])c1", "note": "(stereo not given)", "Potency": "30.5 µM (active)"},
      {"smiles": "CCN(CC)CC(=O)Oc1ccc(NC(C)=O)cc1", "activity change, negative = cytotoxicity": "2.12% [at 42.5 µM]"},
      {"smiles": "CCC(COC(=O)CCS)(COC(=O)CCS)COC(=O)CCS", "activity change, negative = cytotoxicity": "4.49%"},
      {"smiles": "COC(=O)N[C@H](C(=O)N[C@@H](Cc1ccccc1)[C@@H](O)CN(Cc1ccc(-c2ccccn2)cc1)NC(=O)[C@@H](NC(=O)OC)C(C)(C)C)C(C)(C)C", "activity change, negative = cytotoxicity": "-4.65% [at 42.5 µM]"},
      {"smiles": "CCN(CC)C(=O)C1CN2CCc3cc(OC)c(OC)cc3C2CC1OC(C)=O", "note": "(stereo not given)", "activity change, negative = cytotoxicity": "-3.88% [at 42.5 µM]"},
      {"smiles": "CCC(O)CO", "note": "(stereo not given)", "activity change, negative = cytotoxicity": "-4.66%"},
      {"smiles": "CC(C)(O)C#CC(C)(C)O", "activity change, negative = cytotoxicity": "-3.98%"},
      {"smiles": "CCOC(=O)CCC(C)=O", "activity change, negative = cytotoxicity": "-1.41%"},
      {"smiles": "CC(C)CCO", "activity change, negative = cytotoxicity": "2.01%"},
      {"smiles": "C/C=C/C(=O)O", "Potency": "inactive"},
      {"smiles": "CCC(C)(C)C1CCC(=O)CC1", "activity change, negative = cytotoxicity": "-0.249%"},
      {"smiles": "NC(=O)c1ccc(N)cc1", "activity change, negative = cytotoxicity": "-0.968%"},
      {"smiles": "COC(c1ccccc1)(c1ccccc1)[C@H](Oc1nc(C)cc(C)n1)C(=O)O", "activity change, negative = cytotoxicity": "2.46% [at 42.5 µM]"},
      {"smiles": "COc1ccc(CCN2CCC(Nc3nc4ccccc4n3Cc3ccc(F)cc3)CC2)cc1", "Potency": "11.1 µM (active) and 23.7 µM (active)"}
    ]}
  ]
}
